Screening results from PubChem BioAssay.
The list is not random: actives were taken first. Their share in the collection is about 0.29%.
MLL CXXC-DNA inh: qHTS Fluorescence Polarization Assay for Inhibitors of MLL CXXC domain - DNA interaction; Histone-lysine N-methyltransferase 2A (Homo sapiens), Q03164; MLL-CXXC / FITC-HOXA9 DNA fluorescence polarization; Potency, µM (series often up to 115 µM), inactives show top-dose activity change, negative = inhibition, most hits filed as inhibitors; hit rate 0.037% among 290,000; active = well fitted inhibition curve with a large enough effect in the polarisation, with a control signal flat, not every such curve was filed as active; inconclusive = small, poorly fitted or top-dose-only effect, or effect the other way, or a change in a side signal; inactive = no such curve, though single readings can be large or run the other way; the % refers to the polarisation; note: potency is the fitted concentration of half-maximal effect
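Steps: dispense CXXC domain solution (7 uM) → pin compounds or unlabeled HOX-A9 DNA control → 5 min ambient → add FLSN-HOX-A9 solution (50 nM) → spin → 30 min ambient → fluorescence polarization. Tris pH 7.5/NaCl/DTT/BSA buffer.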
Menin MLL FP FL: qHTS Assay for Inhibitors Targeting the Menin-MLL Interaction in MLL Related Leukemias: Competition With Fluorescein Labeled MLL-derived Peptide; FP activity change, % at 61.4 µM; AID 1766, 2009; Fluorescence polarization, fluorescein-MLL peptide displacement from menin; 290,000 tested, under 10 active; active = well fitted curve in the direction sought with a large enough effect in the polarisation, not every such curve was filed as active; inconclusive = small, poorly fitted or top-dose-only effect, or effect the other way, or a change in a side signal; inactive = no such curve, though single readings can be large or run the other way; the % refers to the polarisation; note: % of control where 0% means no effect
A-T KAP1 phos: qHTS Assay for Identifying a Potential Treatment of Ataxia-Telangiectasia; F2112 A-T fibroblasts, KAP-1 phosphorylation AlphaLISA; neocarzinostatin DNA damage 30 min before lysis; Potency, µM (series often up to 57.5 µM), without a hit: at the top dose activation, actives largely listed as activators; hit rate 0.19% among 320,000; note: potency is the fitted concentration of half-maximal effect; % of control where 0% means no effect; nearly all actives have a fitted effect of over 45% in size
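hTERT-immortalized A-T patient fibroblasts (F2112), 500 cells/well in OPTI-MEM, 1% FBS, got compounds for 60 min, then NCS for 30 min at 37C. Lysates were then assayed for phospho-KAP-1 by AlphaLISA (anti-pKAP1 donor, anti-KAP1 acceptor beads), 6 hr at 25C.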
MmCpn inh: Inhibitors of TCP-1 ring complex (TRiC) of Methanococcus maripaludis (MmCpn): qHTS | AID 504842, 2011 | Chaperonin Mm-Cpn (Methanococcus maripaludis) | Potency, µM (doses to about 76.9 µM), inactives show top-dose activity, negative = inhibition, usual class: inhibitors | purified Mm-Cpn ATPase, ADP Transcreener TR-FRET | hit rate 0.031% among 330,000; note: potency is the fitted concentration of half-maximal effect; % is set by controls: 0 for no effect and ±100 for the full control effect; nearly all actives have a fitted effect of over 80% in size
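ATPase turnover read by TR-FRET ADP competition (Eu cryptate antibody/ADP-d2, 665/590 nm): 10uM ATP final, 25nM Mm-CPN final, 30 min 37degC after 10-min compound preincubation, pH 7.4 Tris/KCl/MgCl2/DTT buffer.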
Menin-MLL TR inh: qHTS Assay for Inhibitors Targeting the Menin-MLL Interaction in MLL Related Leukemias: Competition With Texas Red Labeled MLL-derived Mutant Peptide. O00255. Menin + Texas Red MLL mutant peptide, fluorescence polarization. Potency, µM (doses to about 61.6 µM), inactives show at the highest dose FP activity change, negative = inhibition, most hits filed as inhibitors. hit rate 0.23% among 270,000. AID 1768, 2009; active = well fitted inhibition curve with a large enough effect in the polarisation, with a control signal flat, not every such curve was filed as active; inconclusive = small, poorly fitted or top-dose-only effect, or effect the other way, or a change in a side signal; inactive = no such curve, though single readings can be large or run the other way; the % refers to the polarisation; note: potency is the fitted concentration of half-maximal effect; % of control where 0% means no effect
* hit, by the source's call; ? = inconclusive; . = no result given; [ ] = remark or other dose. Unless noted, calls come from the whole dose curve; as a rule, active = well fitted curve in the direction sought with a large enough effect; inconclusive = small, poorly fitted or top-dose-only effect, or another doubt; inactive = no such curve, though single readings can be large; an effect the other way counts as inactive or inconclusive.

SMILES | MLL CXXC-DNA inh | Menin MLL FP FL | A-T KAP1 phos | MmCpn inh | Menin-MLL TR inh
c1ccc2c(c1)nc(N1CCCCC1)c1ccccc12 | 2% | 1 | 14µM* | -1% | .
CCCC1O[C@@H]2C[C@H]3[C@@H]4CCC5=CC(=O)C=C[C@]5(C)C4[C@@H](O)C[C@]3(C)[C@]2(C(=O)CO)O1 (stereo partly specified) | -2% | 6 | . | . | 3%
Cc1c(Cl)c(C(=O)Nc2nc3ccccc3n2CCN2CCCCC2)nn1C | ? | 1 | -1% | -2% | -2%
COc1ccc(-c2cc(C(F)(F)F)c(C#N)c(SCC(=O)O)n2)cc1OC | 23% | 8 | 8.9µM* | -3% | .
Cc1ccc2c(c1)sc(-c1ccc(N(C)C)cc1)[n+]2C | 30% | 14 | -5% | -4% | ?
Oc1ccc(N=Nc2ccc3c(c2)OCO3)c2ccccc12 | 1% | 0 | 10µM* | -2% | .
COc1ccc(/C=N/Nc2nc(=O)[nH]nc2C)cc1OC | -7% | -1 | 7.1µM* | -1% | .
CCn1cc(Cl)c(C(=O)Nc2nc3ccccc3n2CCN2CCCCC2)n1 | -5% | 2 | 13µM* | -4% | -2%[11.7 µM]
O=C(c1ccccc1F)N(Cc1cccnc1)Cc1cc2cc3c(cc2[nH]c1=O)OCCO3 | -3% | 0 | 0% | -1% | -2%
CC(C)CN(CC(C)C)CC(O)COc1ccccc1Br (stereo unspecified) | 3% | 9 | 20µM* | 0% | ?
Cc1ccc(NC(=S)Nc2cccc(-c3n[nH]c(=S)o3)c2)cc1 | 8% | 51 | -6% | 50µM* | .
CCN1/C(=C/C=C/C=C/c2sc3ccccc3[n+]2CC)Sc2ccccc21 | ? | ? | 32µM* | 32µM* | ?
CC(=O)OCC1OC(C#Cc2ccc(C)cc2C)C=CC1OC(C)=O (stereo unspecified) | . | -2[11.7 µM] | . | . | 1%[11.7 µM]
O=C(Nc1cccc(Cl)c1)c1csc(-c2ccccc2)n1 | -3% | 5 | 32µM* | ? | ?
Cc1cc(=O)oc2cc(O[C@@H]3O[C@H](C(=O)O)[C@@H](O)[C@H](O)[C@H]3O)ccc12 | . | -16 | . | . | 1%[24.8 µM]
CCNc1ncc2nc(CCc3ccccc3)c(=O)n(C[C@H]3CCCO3)c2n1 | . | 7 | . | . | 8%
COc1cc(C(=O)N(Cc2cccnc2)Cc2cc3cc4c(cc3[nH]c2=O)OCCO4)cc(OC)c1OC | 14% | -1 | 26% | 0% | 18µM*
Cc1ccc(-c2cc(C(F)(F)F)c(C#N)c(SCC(=O)O)n2)cc1 | 3% | 0 | 3% | -11% | 20%
O=C(Nc1cccc(F)c1)N1CC2(CCN(C(=O)c3cc(C(F)(F)F)cc(C(F)(F)F)c3)CC2)C1 | . | -1 | . | . | -5%
COc1ccc(-c2cc(C(=O)Nc3ccc(C)c(C)c3)no2)cc1 | 5% | -13 | 13µM* | 2% | ?
CCOC(=O)C1=C(C)N(c2ccc(OC)cc2)C(=O)/C1=C\c1ccc(O)c(OCC)c1 | 27% | ? | 13µM* | 1% | .
N#CC(C#N)=C1C=C2C=C(N3CCOCC3)CCC2CC1 (stereo unspecified) | ? | ? | 9% | 0% | 8%
CO[C@H]1COC(=O)C/C=C\[C@@H](C)COC(=O)[C@@H](OCc2ccccc2)/C=C\[C@@H]1C | . | 2[11.7 µM] | . | . | -6%[11.7 µM]
CN1CCN(CC#CCC(O)(c2ccccc2)c2ccccc2)CC1 | -1% | 1 | 40µM* | 1% | .
c1ccc2c(N3CCCCC3)nc(N3CCCC3)nc2c1 | 5% | 0 | 22% | 1% | -10%
SMILES | MLL CXXC-DNA inh | Menin MLL FP FL | A-T KAP1 phos | MmCpn inh | Menin-MLL TR inh
CC(C)CN(CC(C)C)C(=O)c1cc2c(=O)n3ccccc3nc2s1 | 10% | 5 | 13µM* | -5% | ?
NC(=S)NNC(=O)COc1ccccc1O | -18% | -1 | 16µM* | -1% | .
Cc1cccc2c(N=O)c(O)[nH]c12 | 37% | 4 | 3.2µM* | -1% | .
COc1ccc([C@@H]2CNC(=O)C2)cc1OC1CCCC1 | -3%[51.4 µM] | -25 | . | . | 0%[24.8 µM]
O=C(CN(c1cccc([N+](=O)[O-])c1)S(=O)(=O)c1ccccc1)N1CCCCC1 | 6% | -2 | 10% | 2% | -8%
O=C1CC[C@H](C(=O)N[C@@H]2C[C@H]2c2ccccc2)N1 | -4% | -1 | . | . | 3%
CC[C@@]12C(=O)N(c3ccc(C)cc3)C(=O)N1[C@H](c1cccc(C)c1)[C@@H]1C(=O)N(Cc3ccccc3)C(=O)[C@@H]12 | . | . | 4% | -12% | .
FC(F)Sc1ccc(NC(=S)NC(c2ccccc2)c2ccccc2)cc1 | 7% | -1 | 2% | -2% | 16µM*
CC1=NN(c2ccc(C(=O)O)cc2)C(=O)/C1=C/c1ccc(-c2ccccc2F)o1 | ? | -14 | -6% | -2% | ?
O=c1c2cc(Br)ccc2nc(-c2ccccc2)n1O | -9% | -1 | 0.71µM* | -2% | ?
COc1ccc2nc(C)cc(N/N=C/c3cccc(OC)c3O)c2c1 | ? | -15 | -1% | -1% | -29%
O=C(NC1C2CCCC1CN(C1CC1)C2)c1ccc(Cl)cc1 (stereo unspecified) | 18% | -6 | -1% | 1% | -15%
O=C1C=CC2(OCCCO2)C(Br)=C1CO | . | -3 | . | . | -17%
COc1ccccc1NC(=O)Cn1nnc(-c2ccccc2NS(=O)(=O)c2ccccc2)n1 | 11% | 0 | 6% | 0% | ?
CC(C)C(=O)N1CCC2(CC1)Oc1ccc(F)cc1C(=O)C21CC(c2cccnc2)=NO1 (stereo unspecified) | 0% | 1 | -13% | -2% | .
O=C(Nc1ccc(OC(=O)c2ccccc2)c(-c2nc3ccccc3s2)c1)c1ccccc1 | 51% | 2 | -1% | -2% | 18µM*
Cc1ccc(C(=O)N2CCC3(CC2)Oc2ccc(F)cc2C(=O)C32CC(c3cccnc3)=NO2)s1 (stereo unspecified) | 0% | -1 | 40µM* | 1% | .
COc1ccc(C2c3ccc(O)cc3Oc3ncn(CCCO)c(=N)c32)cc1 (stereo unspecified) | -4% | 2 | 25µM* | 2% | .
O=c1c(-c2ccc(F)cc2)nc2cnc(N3CCNCC3)nc2n1C1CC1 | . | -9 | . | . | -7%
Cc1ccccc1NC(=O)c1cccc(S(=O)(=O)Nc2cccc(C(=O)O)c2)c1 | -3% | -2 | -1% | 1% | 27%
CSCC[C@H](NC(=O)[C@@H]1CCCN1C(=O)[C@H](CCCN=C(N)N)NC(=O)[C@H](CC(C)C)NC(=O)[C@@H]1CCCN1C(=O)[C@@H](NC(=O)[C@@H](N)CCC(N)=O)C(C)C)C(=O)N[C@H](C(=O)N[C@@H](Cc1ccc(O)cc1)C(=O)N[C@@H](CCCCN)C(=O)O)[C@@H](C)O | . | -6 | . | . | -4%
